Sampled rows, rich in hits. Any-hit rate of the full collection: about 2.2%.
AI-2 QS mod: modulators of Vibrio harveyi AI-2 quorum sensing system. Vibrio harveyi JMH597 AI-2 luminescence/OD600 ratio, 9 h; stronger effect = lower value; strain lacks LuxN and CqsS sensors; 0 = neutral-control median. hit rate 0.4% among 300,000. AID 2094. activity change, % at 7.5 µM; in the data active means activity change below about -75%, passing the limit was not always enough;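 further: luminescence divided by OD600 gain over 9 h not by final OD600 alone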
VLA-4 inh: inhibition in a human VLA-4 binding assay; P13612; VLA-4 expressing cells, ligand binding flow cytometry; inhibition, % (about 7 µM as worked out from the volumes in the protocol); hit rate 0.2% among 330,000; AID 2557; in the data active means inhibition above about 50%
Target sequence (P13612 whole entry, looked up): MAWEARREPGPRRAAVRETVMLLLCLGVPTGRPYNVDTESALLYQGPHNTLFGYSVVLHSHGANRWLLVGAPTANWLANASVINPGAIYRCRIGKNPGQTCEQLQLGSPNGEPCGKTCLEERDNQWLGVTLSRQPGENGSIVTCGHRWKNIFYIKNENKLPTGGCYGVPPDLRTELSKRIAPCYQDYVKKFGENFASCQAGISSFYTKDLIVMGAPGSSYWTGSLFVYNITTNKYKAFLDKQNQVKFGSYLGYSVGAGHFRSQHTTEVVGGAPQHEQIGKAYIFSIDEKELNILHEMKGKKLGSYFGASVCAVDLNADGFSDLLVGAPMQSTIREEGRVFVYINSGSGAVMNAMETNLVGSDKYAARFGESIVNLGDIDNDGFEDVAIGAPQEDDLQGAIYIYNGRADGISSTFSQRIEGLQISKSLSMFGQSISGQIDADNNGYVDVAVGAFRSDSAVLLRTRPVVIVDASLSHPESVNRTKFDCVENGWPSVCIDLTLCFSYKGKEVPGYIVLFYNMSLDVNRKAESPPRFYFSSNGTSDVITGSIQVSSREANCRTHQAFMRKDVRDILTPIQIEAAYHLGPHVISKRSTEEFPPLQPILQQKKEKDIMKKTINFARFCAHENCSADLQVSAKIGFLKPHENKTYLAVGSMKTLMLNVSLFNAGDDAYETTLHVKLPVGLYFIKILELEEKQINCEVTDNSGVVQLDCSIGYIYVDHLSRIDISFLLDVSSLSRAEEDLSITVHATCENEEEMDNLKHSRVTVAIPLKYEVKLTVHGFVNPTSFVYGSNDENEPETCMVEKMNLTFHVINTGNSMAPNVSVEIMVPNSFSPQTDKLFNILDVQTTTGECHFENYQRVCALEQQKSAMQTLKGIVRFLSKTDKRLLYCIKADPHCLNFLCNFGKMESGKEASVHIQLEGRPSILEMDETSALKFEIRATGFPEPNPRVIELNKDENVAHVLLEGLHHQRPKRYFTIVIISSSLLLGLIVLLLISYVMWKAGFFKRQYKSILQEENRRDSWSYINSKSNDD
CHT PAM: allosterically activates the human high affinity choline transporter; hit rate 0.49% among 310,000; B-score at 10 µM; CHT-expressing cells, membrane potential dye, choline EC20; stronger effect = higher value; LV-AA mutant CHT in HEK293 cells; AID 488977;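 active means initial fluorescence not abnormally high and integrated response B-score, plate-corrected, over 3 SD above library mean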
CHT inh: inhibitors of human choline transporter CHT; CHT-expressing cells, membrane potential dye, choline response; stronger effect = lower value; B-score at 10 µM; hit rate 0.86% among 310,000; AID 488975;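 active means B-score over 3 SD under the library average, and starting fluorescence ratio not unusually high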;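 further: choline stimulus applied at its EC90 after an EC20 pre-addition; B-score computed on integrated fluorescence ratio after choline addition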
HIF act: HIF pathway transcriptional activation; U2OS HRE-luciferase reporter, luminescence; normalized: DMSO 0%, desferrioxamine 100%; hit rate 0.32% among 300,000; AID 1910; activation, % at 7.5 µM (by protocol);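 active means mean activation of at least 10% of the iron chelator positive control signal, with at least half of replicates also reaching 10%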
Platelet DG rel: modulates dense granule release in human platelets; human platelet-rich plasma, SFLLRN dense granule ATP release, luminescence; hit rate 0.22% among 300,000; AID 1663; inhibition, %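 (compounds screened at 7.5 µM in platelet-rich plasma)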;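 active means mean replicate score, as percent of positive control, at or above 50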
CHT act confirm: confirmation of human choline transporter (CHT) activators | hit rate 91% among 2,500 | shares compounds with CHT PAM | CHT-expressing cells, membrane potential dye fluorescence (FDSS); % of choline EC20–EC90 response window; HEK293 expressing CHT LV-AA mutant; choline added at its EC20 | AID 504833 | activation, % at 10 µM;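 active means primary screen active, with duplicate mean activation above negative control mean plus 3 SD, cut at about 11% in these data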
HEK293 MP dye: activity in parental HEK293 cells lacking CHT; membrane potential dye fluorescence (FDSS); measured after EC20 choline addition; hit rate 62% among 2,500; ratio readout change at 10 µM, hits read low; shares compounds with CHT PAM;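 active means duplicate-averaged ratio beyond 3 SD from buffer wells, up or down, though filed actives are nearly all decreases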
The depositor's hits bear a star; i = inactive; nt = no result given.

SMILES | AI-2 QS mod | VLA-4 inh | CHT PAM | CHT inh | HIF act | Platelet DG rel | CHT act confirm | HEK293 MP dye
N=C1c2ccccc2CN1NC(=O)c1ccccc1 | 8.0 | 5.2 | i | i | 0.6 | -4.1 | nt | nt
N=C1c2ccccc2CN1c1cccc([N+](=O)[O-])c1 | 20.4 | 38.2 | i | i | -0.8 | -1.4 | 53.9* | -37.6*
Cc1ccc(-c2cc(-c3ccccc3)cc(-c3ccccc3)[n+]2-c2ccccc2)cc1 | 18.7 | -1.1 | i | i | -0.9 | -0.1 | nt | nt
COc1ccccc1-n1c(-c2ccccc2Br)nc2ccccc2c1=O | -0.2 | 4.2 | i | i | -26.5 | 8.9 | nt | nt
COc1ccc(NC(=O)c2cc([N+](=O)[O-])ccc2N2CCNCC2)cc1 | -1.3 | -2.9 | i | i | -0.1 | -0.4 | 53.5* | -58.6*
COc1ccc(NC(=O)N2CCC3(CC2)OCCO3)cc1OC | 17.0 | 1.8 | i | i | 0.3 | -32.8 | nt | nt
Cc1cc(C)[n+](CCCC[n+]2c(C)cc(C)cc2C)c(C)c1 | 26.9 | -10.4 | 7.89* | i | -1.1 | 4.5 | 73.0* | -98.6*
CCOC(=O)c1ccc(-[n+]2c(-c3ccccc3)cc(-c3ccccc3)cc2-c2ccccc2)cc1 | 30.0 | -2.1 | 7.66* | i | 2.6 | -3.8 | 62.9* | i
C[n+]1c(-c2ccccc2)cc(-c2ccc(Cl)cc2)cc1-c1ccccc1 | 16.2 | 5.9 | 7.19* | i | -0.5 | 4.5 | 29.7* | -29.2*
CCOC(=O)c1cccc(-[n+]2c(-c3ccccc3)cc(-c3ccccc3)cc2-c2ccccc2)c1 | 20.1 | 6.8 | i | i | 1.9 | -1.4 | nt | nt
Cc1cc(N2CCOCC2)nc2ccc(NC(=O)CCC(=O)N3CCC4(CC3)OCCO4)cc12 | 9.8 | 18.5 | i | i | 2.4 | -2.2 | 52.8* | -38*
Cc1ccc(-c2cc(-c3ccc(C)cc3)[n+](-c3ccc(C(=O)[O-])cc3)c(-c3ccc(C)cc3)c2)cc1 | 51.1 | 36.7 | 9.72* | i | -1.3 | -4.3 | 11.6* | -34.9*
NCCNc1ccc([N+](=O)[O-])c2cccnc12 | 6.2 | 2.6 | 6.56* | i | 0.7 | -2.2 | 32.5* | -72.2*
N=C1c2ccccc2CN1c1ccc(F)c([N+](=O)[O-])c1 | 9.0 | 17.9 | i | i | -0.3 | 0.7 | 46.1* | -25.6*
Clc1ccc(C(Cn2ccnc2)OCc2csc3c(Cl)cccc23)c(Cl)c1 (stereo unspecified) | nt | 11.9 | i | i | nt | nt | nt | nt
CCCCCn1c(=O)c(C(=O)NCc2ccncc2)c(O)c2ccccc21 | 38.0 | -3.7 | i | i | 1.1 | 18.6 | 31.3* | i
O=[N+]([O-])c1ccc(N2CCNCC2)cc1NCC1CCCO1 (stereo unspecified) | 17.6 | 0.9 | 8.98* | i | -0.2 | -3.2 | 56.5* | -65.7*
Nc1ccccc1Cl | nt | 15.9 | nt | nt | nt | nt | nt | nt
O=[N+]([O-])c1cc(Cl)c(O)c(-[n+]2c(-c3ccccc3)cc(-c3ccccc3)cc2-c2ccccc2)c1 | 43.3 | 10.3 | i | i | -0.7 | -6.9 | nt | nt
CN1CCc2nc3sc(C#N)c(N)c3c(-c3cccs3)c2C1 | 13.8 | -21.0 | 8.55* | i | 0.1 | 11.9 | 38.7* | -58.5*
O=C(O)c1ccccc1-c1ccc(C=C2C(=O)N(c3ccccc3)C(=S)N(c3ccccc3)C2=O)o1 | -5.9 | -4.6 | i | i | 2.8 | 2.4 | nt | nt
N#CC(C#N)=C(N)c1cccnc1 | 20.5 | 0.6 | i | i | 0.2 | 3.0 | nt | nt
C=CC[C@@H](CC/C=C/C=C/CC/C=C\[C@@H]1CSC([C@@H]2C[C@@H]2C)=N1)OC | nt | 19.4 | nt | nt | nt | nt | nt | nt
Cc1nonc1OCCNc1ccc([N+](=O)[O-])c2cccnc12 | 31.9 | 15.3 | i | i | -0.1 | 2.1 | nt | nt
CCN(CC)C1=NC(=[N+](CC)CC)c2ccccc21 | 5.7 | 3.2 | 8.72* | i | 0.0 | 4.7 | 64.4* | -56*
CN1CCN(c2ccc3nccnc3c2)CC1 | 6.2 | -5.5 | i | i | 1.7 | 18.7 | 16.3* | i
O=[N+]([O-])c1ccc(C[n+]2c(-c3ccccc3)cc(-c3ccccc3)cc2-c2ccccc2)cc1 | 11.2 | 7.2 | i | i | -0.1 | -5.0 | 49.2* | -47.2*
Clc1ccc(CCC(Cn2ccnc2)Sc2c(Cl)cccc2Cl)cc1 (stereo unspecified) | nt | 48.2 | i | i | nt | nt | 30.2* | -27.4*
Cc1cc(Cl)ccc1OCCCC(=O)NCc1cccs1 | 11.8 | 9.4 | i | i | 0.1 | 1.8 | nt | nt
